Measurements reported in PubChem BioAssay (NCATS).
Results filed as inconclusive are left out. The source made the active and inactive calls. Calls follow the shape of the full dose curve.

Assay: Validation screen for inhibitors of Lassa infection (AID 463096)
Settings: Lassa virus infection, cell-based; series mostly up to 46.1 µM; activity change, negative = inhibition: at the top concentration
% is scaled to controls: 0 for no effect and ±100 for the full control effect.

SMILES	activity change, negative = inhibition
c1cnc(N2CCN(Cc3ccc4c(c3)OCO4)CC2)nc1	41.6% (inactive)
Cn1cnc2c1c(=O)[nH]c(=O)n2C	3.6% (inactive)
CN(C)C(=O)Oc1cccc([N+](C)(C)C)c1	9.45% (inactive)
CNCCC(Oc1ccccc1OC)c1ccccc1 (stereo unspecified)	-10.8% (inactive)
COc1ccc(CCN(C)CCCC(C#N)(c2cc(OC)c(OC)c(OC)c2)C(C)C)cc1OC (stereo unspecified)	-4.33% (inactive)
CN1CCC(=C2c3ccccc3CC(=O)c3sccc32)CC1	-29% (inactive)
CCCCNc1c(C(=O)OCC)c(C)nc2c1cnn2CC	-16.3% (inactive)
CN(C)CCCN1c2ccccc2Sc2ccccc21	-28.2% (inactive)
COc1ccc(CN(CCN(C)C)c2ccccn2)cc1	11.1% (inactive)
CCCCC1C(=O)N(c2ccccc2)N(c2ccccc2)C1=O	-17.9% (inactive)
O=C(O)CCc1nc(-c2ccccc2)c(-c2ccccc2)o1	-8.35% (inactive)
CCCCCN(CCCCC)C(=O)C(CCC(=O)O)NC(=O)c1ccc(Cl)c(Cl)c1 (stereo unspecified)	-19% (inactive)
CCCCNc1ccc(C(=O)OCCN(C)C)cc1	3.36% (inactive)
CN(C(=O)CCCOc1ccc2[nH]c(=O)ccc2c1)C1CCCCC1	-5.92% (inactive)
CN(C)CCC(c1ccccc1)c1ccccn1 (stereo unspecified)	-7.51% (inactive)
NS(=O)(=O)c1cc2c(cc1Cl)NCNS2(=O)=O	-17.8% (inactive)
O=C1CC2(CCCC2)CC(=O)N1CCCCN1CCN(c2ncccn2)CC1	5.16% (inactive)
N[C@@H](Cc1c[nH]c2ccc(O)cc12)C(=O)O	12% (inactive)

SMILES	activity change, negative = inhibition
C[C@]12CC[C@@H]3c4ccc(O)cc4CC[C@H]3[C@@H]1CCC2=O	-24% (inactive)
C=Cc1c(C)c2cc3[nH]c(cc4nc(cc5nc(cc1[nH]2)C(C)=C5CCC(=O)O)C(CCC(=O)O)=C4C)c(C)c3C=C	8.55% (inactive)
Nc1ccn([C@H]2CC[C@@H](CO)O2)c(=O)n1	16.3% (inactive)
CCCN(CCC)C(=O)C(CCC(=O)O)NC(=O)c1ccccc1 (stereo unspecified)	0.851% (inactive)
CCOC(=O)C1=C[C@]2(CC)CCCN3CCc4c(n1c1ccccc41)[C@@H]32	-28.6% (inactive)
CCCCNc1cc(C(=O)O)cc(S(N)(=O)=O)c1Oc1ccccc1	-28.3% (inactive)
CC1=C(CC(=O)O)c2cc(F)ccc2/C1=C\c1ccc(S(C)(=O)=O)cc1	21.2% (inactive)
CCOC(=O)C(C)(C)Oc1ccc(Cl)cc1	4.17% (inactive)
CC(=O)OCC1=C(C(=O)O)N2C(=O)[C@@H](NC(=O)CSc3ccncc3)[C@H]2SC1	30.4% (inactive)
COC(=O)[C@@H](N)Cc1ccc(O)c(O)c1	8.42% (inactive)
Cc1ccc(=O)n(-c2ccccc2)c1	12.4% (inactive)
Cc1cc(C(C)(C)C)c(O)c(C)c1CC1=NCCN1	-18.3% (inactive)
COc1ccccc1N1CCN(CCCNc2cc(=O)n(C)c(=O)n2C)CC1	37.5% (inactive)
C[C@]12CCC(=O)C=C1CC[C@@H]1[C@@H]2CC[C@@]2(C)[C@H]1CC[C@]2(O)C(=O)CO	5.99% (inactive)
Cc1ccc(C(=O)Nc2ccc(S(=O)(=O)O)c3cc(S(=O)(=O)O)cc(S(=O)(=O)O)c23)cc1NC(=O)c1cccc(NC(=O)Nc2cccc(C(=O)Nc3cc(C(=O)Nc4ccc(S(=O)(=O)O)c5cc(S(=O)(=O)O)cc(S(=O)(=O)O)c45)ccc3C)c2)c1	-19.5% (inactive)
Cn1c(=O)c2c(ncn2C)n(C)c1=O	-6.44% (inactive)
Clc1ccc(Cn2c(CN3CCCC3)nc3ccccc32)cc1	-22.1% (inactive)
CCCn1cnc2c1c(=O)n(CCCCC(C)=O)c(=O)n2C	-12.2% (inactive)
